In PubChem BioAssay (NCATS):
Results filed as inconclusive are left out. A number with no mark means an inactive call. The call rests on the fitted dose curve; in most records, active means well fitted inhibition curve with a large enough effect; inconclusive means small, poorly fitted or top-dose-only effect; inactive means flat fitted curve, though single readings scatter.

test: Drug repurposing screens with cells derived from glioblastoma tumor samples (AID 1345199); conditions: GBM patient neurospheres viability, ATP luminescence, 48 h; at 21.2 µM (top of the series); tumour line D; further: nearly all actives have a fitted effect of over 40% in size
Summary of the method: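 Primary testing used CD133+ neurospheres from four GBM patients, seven concentrations, 48 h exposure and ATP-based viability; confirmation added three slower-growing patient lines.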
On the % scale 0 is the no-effect control and ±100 the full control effect.

Structure (SMILES) | activity, negative = cell killing
CCC(=O)O[C@@](Cc1ccccc1)(c1ccccc1)[C@@H](C)CN(C)C | -21.4%
C[C@]12CCC(=O)C=C1C=C[C@@H]1[C@@H]2CC[C@@]2(C)[C@H]1CC[C@@]2(O)CCC(=O)O | -8.65%
CC(=O)O[C@H]1CC[C@@]2(C)C(=CC[C@@H]3[C@@H]2CC[C@]2(C)C(=O)CC[C@@H]32)C1 | -21.5%

same assay, conditions: GBM patient neurospheres viability, ATP luminescence, 48 h; at 45.9 µM (top of the series); tumour line B

Structure (SMILES) | activity, negative = cell killing
O=C(CS(=O)C(c1ccccc1)c1ccccc1)NO (stereo not drawn) | -1.04%
C=CCN1CC[C@]23c4c5ccc(O)c4O[C@H]2[C@@H](O)C=C[C@H]3[C@H]1C5 | -22.5%
N#CN | -13.5%
O=C1CCO1 | -1.82%
CNc1ccc(C(=O)CC(O)CCC(C)C2OC(=O)CC(O)CC(=O)CC(O)CC(O)CC(O)CC(O)CC3(O)CC(O)C(C(=O)OC)C(CC(O[C@@H]4O[C@H](C)[C@@H](O)[C@H](N)[C@@H]4O)/C=C/C=C/C=C/C=C/C=C/C=C/C=C/C2C)O3)cc1 (stereo partly drawn) | -16.2%
CCCCCCCCOC(=O)c1ccccc1C(=O)OCCCCCCCC | -18%
N#CC1(N2CCCCC2)CCCCC1 | -11.3%
CCC1(CC)C(=O)NC(=O)N(C)C1=O | -3.71%
CC(=O)O[C@H]1CC[C@H]2[C@@H]3CCC4=CC(=O)CCC4=C3C=C[C@]12C | -12.7%
C#CCN1CC(=O)N(COC(=O)C2C(C=C(C)C)C2(C)C)C1=O (stereo not drawn) | -9.8%
C#CC(C)(O)CC (stereo not drawn) | -22.2%
NCC(O)c1cccc(O)c1 (stereo not drawn) | -9.47%
CC(=O)OC1CN2CCC1CC2 (stereo not drawn) | -1.18%
S=C=S | -6.17%
[2H]C([2H])([2H])[C@H](N)Cc1ccccc1 | -8.74%
O=C(NC(=O)c1c(F)cccc1F)Nc1ccc(Cl)c(Oc2ncc(C(F)(F)F)cc2Cl)c1 | -0.522%
O=C(CCl)c1ccc(Oc2ccc(C(=O)CCl)cc2)cc1 | -24.4%
OC[C@@H](O)[C@H]1O[C@@H]2O[C@H](C(Cl)(Cl)Cl)O[C@@H]2[C@H]1O | -1.98%
CCNC(C)Cc1cccc(C(F)(F)F)c1 (stereo not drawn) | -2.98%
CC(Cc1ccccc1)NC=O (stereo not drawn) | -10.4%
CCCC(C)C1(CC)C(=O)NC(=O)NC1=O (stereo not drawn) | -11.9%
CCN1C[C@]2(COC)[C@H](O)C[C@H](OC)[C@@]34[C@@H]5C[C@@]6(O)[C@H](OC(=O)c7ccccc7)[C@@H]5[C@@](OC(C)=O)([C@@H]([C@H](OC)[C@H]23)[C@@H]14)[C@@H](O)[C@@H]6OC | -6.48%
CCC(=O)O[C@]1(c2ccccc2)CCN(C)C[C@H]1C | -13.3%
O=c1[nH]c(=O)n(Cl)c(=O)n1Cl | -3.23%
COc1ccc(OC)c([C@@H](O)[C@H](C)N)c1 | -15.8%
CCC1(c2ccccc2)C(=O)NC(=O)N(C(=O)c2ccccc2)C1=O (stereo not drawn) | -17.6%
Clc1ccc(C2(Cn3cncn3)OCCO2)c(Cl)c1 | -15.5%
CCCCNCC(O)c1ccc(O)cc1 (stereo not drawn) | -14.1%
CN(C)CCCCCCN(C)C (tested in a mixture with another compound) | -12.5%
C[C@]12CC[C@H]3[C@@H](CC[C@@]45O[C@@H]4C(O)=C(C#N)C[C@]35C)[C@@H]1CC[C@@H]2O | 0.146%

same assay, conditions: GBM patient neurospheres viability, ATP luminescence, 48 h; at 45.9 µM (top of the series); tumour line D

Structure (SMILES) | activity, negative = cell killing
C=CCN1CC[C@]23c4c5ccc(O)c4O[C@H]2[C@@H](O)C=C[C@H]3[C@H]1C5 | 3.8%
N#CN | -4.31%
O=C1CCO1 | 6.37%
CNc1ccc(C(=O)CC(O)CCC(C)C2OC(=O)CC(O)CC(=O)CC(O)CC(O)CC(O)CC(O)CC3(O)CC(O)C(C(=O)OC)C(CC(O[C@@H]4O[C@H](C)[C@@H](O)[C@H](N)[C@@H]4O)/C=C/C=C/C=C/C=C/C=C/C=C/C=C/C2C)O3)cc1 (stereo partly drawn) | 9.06%
CCCCCCCCOC(=O)c1ccccc1C(=O)OCCCCCCCC | 6.99%
N#CC1(N2CCCCC2)CCCCC1 | -14.5%
CCC1(CC)C(=O)NC(=O)N(C)C1=O | -23.6%
CC(=O)O[C@H]1CC[C@H]2[C@@H]3CCC4=CC(=O)CCC4=C3C=C[C@]12C | -6.7%
C#CCN1CC(=O)N(COC(=O)C2C(C=C(C)C)C2(C)C)C1=O (stereo not drawn) | 15.2%
C#CC(C)(O)CC (stereo not drawn) | -11.4%
CN[C@H]1C[C@@H](N)[C@H](O)[C@@H](O[C@@H]2O[C@H](CO)[C@H](O)[C@@H]3OC4(O[C@H]23)O[C@H](C(N)CO)[C@H](O)[C@H](O)[C@H]4O)[C@@H]1O (stereo partly drawn) | -24.2%
NCC(O)c1cccc(O)c1 (stereo not drawn) | -16.5%
CC(=O)OC1CN2CCC1CC2 (stereo not drawn) | 12%
S=C=S | -16.5%
[2H]C([2H])([2H])[C@H](N)Cc1ccccc1 | -8.54%
O=C(NC(=O)c1c(F)cccc1F)Nc1ccc(Cl)c(Oc2ncc(C(F)(F)F)cc2Cl)c1 | -21.9%
O=C(CCl)c1ccc(Oc2ccc(C(=O)CCl)cc2)cc1 | -6.59%
OC[C@@H](O)[C@H]1O[C@@H]2O[C@H](C(Cl)(Cl)Cl)O[C@@H]2[C@H]1O | -2.86%
CCNC(C)Cc1cccc(C(F)(F)F)c1 (stereo not drawn) | -5.81%
CC(Cc1ccccc1)NC=O (stereo not drawn) | 2.52%
CCCC(C)C1(CC)C(=O)NC(=O)NC1=O (stereo not drawn) | 0.152%
CCN1C[C@]2(COC)[C@H](O)C[C@H](OC)[C@@]34[C@@H]5C[C@@]6(O)[C@H](OC(=O)c7ccccc7)[C@@H]5[C@@](OC(C)=O)([C@@H]([C@H](OC)[C@H]23)[C@@H]14)[C@@H](O)[C@@H]6OC | -4.25%
CCC(=O)O[C@]1(c2ccccc2)CCN(C)C[C@H]1C | -17.1%
O=c1[nH]c(=O)n(Cl)c(=O)n1Cl | -0.766%
COc1ccc(OC)c([C@@H](O)[C@H](C)N)c1 | -1.31%
CCC1(c2ccccc2)C(=O)NC(=O)N(C(=O)c2ccccc2)C1=O (stereo not drawn) | -13.8%
Clc1ccc(C2(Cn3cncn3)OCCO2)c(Cl)c1 | 0.916%
CCCCNCC(O)c1ccc(O)cc1 (stereo not drawn) | -0.799%
CN(C)CCCCCCN(C)C (tested in a mixture with another compound) | -12.1%
C[C@]12CC[C@H]3[C@@H](CC[C@@]45O[C@@H]4C(O)=C(C#N)C[C@]35C)[C@@H]1CC[C@@H]2O | -21.9%
